According to PubChem BioAssay:
Values without a mark were called inactive. Where a call stands in place of a potency, no number is given. For part of these data: Potency and affinity values are given separately. Active and inactive are the calls of the source. Unless noted, the rule behind the calls is not given here.

How the values were obtained:
[1] = antimalarial activity against Dd2 strain (AID 2302;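 active = growth inhibition above 50% at the single 2 µM test dose, taken to imply half-maximal potency below 2 µM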); details: P. falciparum Dd2 in RBCs, LDH growth readout, 72 h; at 2 µM; hits give high values
[2] = HepG2 cytotoxicity, primary screen, cytotoxicity control for P. falciparum antimalarial project, cell-based, ATP luminescence (AID 2303;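 active = inhibition above 50%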); details: HepG2 viability, 24-48 h, at 10 µM, hits give high values
[3] = target: L-lactate dehydrogenase (Plasmodium falciparum (isolate CDC / Honduras)) (UniProt Q27743); experiment: PfLDH activity inhibition – cell lysate, 3D7 strain, counter-screen for P. falciparum growth inhibition project (AID 2304); details: P. falciparum 3D7 crude extract, LDH APAD/NBT absorbance; at 2 µM; hits give high values
L-lactate dehydrogenase (Plasmodium falciparum (isolate CDC / Honduras)), sequence (Q27743 whole entry, looked up): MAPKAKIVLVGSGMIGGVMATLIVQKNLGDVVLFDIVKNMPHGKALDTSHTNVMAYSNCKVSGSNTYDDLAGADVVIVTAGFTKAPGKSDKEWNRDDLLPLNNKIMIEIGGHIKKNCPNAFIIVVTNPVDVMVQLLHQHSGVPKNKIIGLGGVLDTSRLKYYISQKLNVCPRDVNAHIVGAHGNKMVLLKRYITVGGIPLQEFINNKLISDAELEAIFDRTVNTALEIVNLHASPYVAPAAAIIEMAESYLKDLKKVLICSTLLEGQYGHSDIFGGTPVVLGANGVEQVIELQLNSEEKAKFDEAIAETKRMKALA

[4] = inhibition of 3D7 malaria parasite growth – strain 3D7 (AID 2306); details: P. falciparum 3D7 erythrocytic growth, LDH absorbance, 72 h; at 2 µM; hits give high values
[5] = target: Calcium-dependent protein kinase 1 (Plasmodium falciparum (isolate 3D7)) (UniProt P62344); experiment: PfCDPK1 kinase inhibitors, biochemical, TCAMS library (AID 1159585; cut-off not given, nearly all actives have IC50 up to about 0.98 µM;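 note: inhibitors leave more ATP so luminescence rises with inhibition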); details: recombinant PfCDPK1, Kinase-Glo ATP depletion luminescence
Calcium-dependent protein kinase 1 (Plasmodium falciparum (isolate 3D7)), sequence (P62344 whole entry, looked up): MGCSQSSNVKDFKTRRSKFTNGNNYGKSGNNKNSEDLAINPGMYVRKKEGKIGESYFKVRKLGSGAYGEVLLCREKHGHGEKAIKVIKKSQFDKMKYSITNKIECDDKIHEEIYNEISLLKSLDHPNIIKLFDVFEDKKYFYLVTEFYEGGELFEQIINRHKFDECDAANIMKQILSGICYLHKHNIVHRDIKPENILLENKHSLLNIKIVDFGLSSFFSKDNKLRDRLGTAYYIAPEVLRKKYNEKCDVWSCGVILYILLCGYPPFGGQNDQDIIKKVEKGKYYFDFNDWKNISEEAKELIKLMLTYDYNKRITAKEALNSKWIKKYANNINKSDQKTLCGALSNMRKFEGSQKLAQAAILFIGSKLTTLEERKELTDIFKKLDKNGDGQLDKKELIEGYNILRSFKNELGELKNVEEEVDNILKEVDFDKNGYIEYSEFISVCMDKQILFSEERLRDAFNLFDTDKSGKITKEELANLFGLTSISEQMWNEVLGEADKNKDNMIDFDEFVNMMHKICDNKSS

[6] = target: Plasmodium falciparum protein kinase 6 (PK6, PF3D7_1337100) (UniProt Q8IDW1); experiment: PfPK6 kinase inhibitors, biochemical, TCAMS library (AID 1159586); details: recombinant PfPK6, Kinase-Glo ATP depletion luminescence
Plasmodium falciparum protein kinase 6 (PK6, PF3D7_1337100), sequence (Q8IDW1 1-305): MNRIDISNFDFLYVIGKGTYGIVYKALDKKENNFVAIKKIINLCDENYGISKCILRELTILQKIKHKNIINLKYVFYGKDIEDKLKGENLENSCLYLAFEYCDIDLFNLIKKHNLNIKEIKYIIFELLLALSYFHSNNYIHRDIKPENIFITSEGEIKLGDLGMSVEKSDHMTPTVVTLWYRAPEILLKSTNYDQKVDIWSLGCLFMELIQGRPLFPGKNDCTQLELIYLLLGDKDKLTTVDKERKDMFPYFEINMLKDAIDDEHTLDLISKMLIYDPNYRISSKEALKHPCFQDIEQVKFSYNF

[7] = target: Protein kinase 7 (PK7), Plasmodium falciparum 3D7 (PF3D7_0213400) (UniProt Q7YTF7); experiment: inhibition of Plasmodium PK7 catalytic activity – biochemical, TCAMS antimalarial set, Kinase-Glo luminescence (AID 1159587); details: recombinant PfPK7, Kinase-Glo ATP depletion luminescence
Protein kinase 7 (PK7), Plasmodium falciparum 3D7 (PF3D7_0213400), sequence (Q7YTF7 1-343): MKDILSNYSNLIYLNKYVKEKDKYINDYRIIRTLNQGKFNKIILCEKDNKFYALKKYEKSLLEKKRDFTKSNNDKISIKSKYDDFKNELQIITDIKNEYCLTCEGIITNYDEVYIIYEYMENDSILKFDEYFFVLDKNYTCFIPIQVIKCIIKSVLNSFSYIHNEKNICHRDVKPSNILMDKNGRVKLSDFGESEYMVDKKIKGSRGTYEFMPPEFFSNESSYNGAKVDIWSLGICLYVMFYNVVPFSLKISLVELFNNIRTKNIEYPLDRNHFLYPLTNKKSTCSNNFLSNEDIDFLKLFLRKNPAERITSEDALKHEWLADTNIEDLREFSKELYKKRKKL

[8] = target: Calcium-dependent protein kinase 4 (Plasmodium falciparum (isolate 3D7)) (UniProt Q8IBS5); experiment: PfCDPK4 kinase inhibitors, biochemical, TCAMS library (AID 1159588; cut-off not given, nearly all actives have IC50 up to about 0.91 µM); details: recombinant PfCDPK4, Kinase-Glo ATP depletion luminescence
Calcium-dependent protein kinase 4 (Plasmodium falciparum (isolate 3D7)), sequence (Q8IBS5 whole entry, looked up): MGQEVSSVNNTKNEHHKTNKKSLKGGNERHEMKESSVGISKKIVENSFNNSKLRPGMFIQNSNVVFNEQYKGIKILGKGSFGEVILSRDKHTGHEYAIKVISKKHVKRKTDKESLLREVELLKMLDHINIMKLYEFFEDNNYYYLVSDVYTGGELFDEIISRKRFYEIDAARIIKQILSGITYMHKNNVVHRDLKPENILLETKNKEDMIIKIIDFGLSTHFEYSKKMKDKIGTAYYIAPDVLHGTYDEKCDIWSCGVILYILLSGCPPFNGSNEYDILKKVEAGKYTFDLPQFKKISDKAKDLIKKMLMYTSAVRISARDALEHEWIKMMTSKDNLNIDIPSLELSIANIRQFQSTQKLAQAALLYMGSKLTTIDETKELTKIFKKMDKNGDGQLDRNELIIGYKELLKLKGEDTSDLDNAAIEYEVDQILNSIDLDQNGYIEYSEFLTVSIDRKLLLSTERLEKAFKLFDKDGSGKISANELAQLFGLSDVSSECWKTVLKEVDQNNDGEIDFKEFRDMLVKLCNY

Row | SMILES | growth inhibition [1] | inhibition [2] | inhibition [3] [%] | growth inhibition [4] | outcome [5] | outcome [6] | outcome [7] | outcome [8]
1 | CCCCCCN1CCC(NCc2ccc(Cl)cc2)CC1 | 9% | 19% | -7 | 98% (active) | inactive | inactive | inactive | inactive
2 | Cc1[nH]c(C)c(-c2ccc(CCc3ccc(C(F)(F)F)cc3)nc2)c(=O)c1Cl | 97% (active) | 24% | 2 | 97% (active) | inactive | inactive | inactive | inactive
3 | COc1ccc(OC(C)CNC(=O)c2cc([N+](=O)[O-])ccc2-c2ccc(OC)cc2)cc1 (stereo not drawn) | 44% | 18% | 3 | 92% (active) | inactive | inactive | inactive | inactive
4 | O=C1CSc2ccc(CNC3CCN(CCc4c(Cl)cnc5ccc(F)cc45)CC3)nc2N1 | 52% (active) | 21% | -2 | 98% (active) | inactive | inactive | inactive | inactive
5 | CN1CCC(NCc2cccc(-c3ccc(S(=O)(=O)NCCc4ccccn4)cc3)c2)CC1 | 1% | 10% | -1 | 95% (active) | inactive | inactive | inactive | inactive
6 | C#CCCOc1ccc2ccccc2c1CNCCCCCCNCc1c(OCCC#C)ccc2ccccc12 | 65% (active) | 100% (active) | 2 | 100% (active) | inactive | inactive | inactive | inactive
7 | Cc1cccc2[nH]c(-c3ccc(-c4ccc(CN5CCCC(O)C5)cc4)cc3)nc12 (stereo not drawn) | 54% (active) | 41% | 6 | 100% (active) | inactive | inactive | inactive | inactive
8 | CCc1c[nH]c2c(N3CCCC3=O)cc(C(=O)N[C@@H](Cc3ccccc3)[C@H](O)CNC3CCCCC3)cc12 | 98% (active) | 12% | -1 | 100% (active) | inactive | inactive | inactive | inactive
9 | FC(F)(F)COc1c(CCNCCCCNCCc2ccc3ccccc3c2OCC(F)(F)F)ccc2ccccc12 | 97% (active) | 99% (active) | -3 | 101% (active) | inactive | inactive | inactive | inactive
10 | Cc1cc2[nH]c(-c3ccc(C(=O)NCCCN4CCN(c5cccc(Cl)c5)CC4)cc3F)nc2cc1Cl | 79% (active) | -2% | 5 | 99% (active) | inactive | inactive | inactive | inactive
11 | COc1ccc(C(=O)[C@H]2C[C@@H]2CN(C)CC(O)c2cc(C)c(OC)cc2C)cc1 (stereo partly drawn) | 77% (active) | 8% | -3 | 90% (active) | inactive | inactive | inactive | inactive
12 | CC(C)c1ccc(NC(=O)NC2CCN(CCCCCNC(=O)/C=C/c3ccc(Cl)c(Cl)c3)CC2)cc1 | 19% | -5% | -2 | 100% (active) | inactive | inactive | inactive | inactive
13 | CC(=O)Nc1ncc(C(=O)Nc2cccc(-c3cccc(-c4nc5ccc(F)cc5[nH]4)c3)c2)s1 | 93% (active) | 27% | 5 | 101% (active) | inactive | inactive | inactive | inactive
14 | CC(=O)Nc1nc(C(=O)Nc2ccc(-c3ccc(-c4nc5ccc(F)cc5[nH]4)cc3)cc2)cs1 | 33% | 17% | -5 | 100% (active) | inactive | inactive | inactive | inactive
15 | O=C1NC(=O)C(c2ccc(Cl)cc2)=C1Nc1cccc(S(=O)(=O)C(F)(F)F)c1 | 51% (active) | 1% | -2 | 99% (active) | inactive | inactive | inactive | inactive
16 | Nc1cc(-c2cccc(Cl)c2)nn1-c1ccnc2cc(Cl)ccc12 | 33% | -3% | -2 | 99% (active) | inactive | inactive | inactive | inactive
17 | Cc1cc(-c2ccc(CNCc3ccsc3)cc2)ccc1S(=O)(=O)NCCN1CCCC1 | 49% | 57% (active) | -1 | 99% (active) | inactive | inactive | inactive | inactive
18 | COc1cccc(Nc2c(C(N)=O)cnc3ccc(-c4ccc(S(C)=O)cc4)cc23)c1 (stereo not drawn) | 100% (active) | -3% | 9 | 96% (active) | inactive | inactive | inactive | inactive

Row | SMILES | growth inhibition [1] | inhibition [2] | inhibition [3] [%] | growth inhibition [4] | outcome [5] | outcome [6] | outcome [7] | outcome [8]
19 | Cc1cc2c(NC(=O)NC3CCN(CCc4cccc(Cl)c4)CC3)cccc2cn1 | 27% | 12% | -5 | 100% (active) | inactive | inactive | inactive | inactive
20 | Nc1nc2c(ncn2OC[C@H]2COP(=O)(O)CO2)c(=O)[nH]1 | 32% | 1% | -2 | 92% (active) | inactive | inactive | inactive | inactive
21 | COCc1ccc(CN2CCC(C(=O)Nc3ccc(-c4nc5ccccc5[nH]4)cc3)CC2)o1 | 13% | 13% | -5 | 97% (active) | inactive | inactive | inactive | inactive
22 | Cc1cccc2[nH]c(-c3ccc(-c4cccc(CN5CCCCC5)c4)s3)nc12 | 92% (active) | 11% | -2 | 100% (active) | inactive | inactive | inactive | inactive
23 | CC(C)c1cccc(C(NC(=O)[C@H]2Cc3ccccc3CN2C(=O)c2cccc(N3CCOCC3)c2)C2CCCC2)c1 (stereo partly drawn) | 96% (active) | 3% | 1 | 94% (active) | inactive | inactive | inactive | inactive
24 | CCNc1cc(C(=O)N[C@@H](Cc2ccccc2)[C@H](O)CNC(C)C)cc(N2CC(c3ccccc3)CCS2(=O)=O)c1 (stereo partly drawn) | 99% (active) | 0% | -1 | 98% (active) | inactive | inactive | inactive | inactive
25 | COCCCNc1nc2cc(OC)c(OC)cc2c2nc(-c3ccccc3)nn12 | 97% (active) | 6% | -6 | 95% (active) | inactive | inactive | inactive | inactive
26 | Cc1[nH]c(C)c(-c2ccc(Oc3ccc(Cl)cc3)cc2)c(=O)c1Br | 96% (active) | 12% | -4 | 97% (active) | inactive | inactive | inactive | inactive
27 | c1csc(-c2nc(NCC3CCCO3)ncc2-c2ccsc2)n1 (stereo not drawn) | 83% (active) | -4% | 1 | 89% (active) | inactive | inactive | inactive | inactive
28 | N=c1n(Cc2ccc(Cl)cc2)c2ccccc2n1CC(O)c1ccc(Cl)c(Cl)c1 (stereo not drawn) | 99% (active) | 58% (active) | 4 | 98% (active) | inactive | inactive | inactive | inactive
29 | Cc1ccc2ccccc2c1CCCON1C(N)=NC(N)=NC1(C)C | 97% (active) | 65% (active) | 5 | 95% (active) | inactive | inactive | inactive | inactive
30 | COc1cccc(-c2ccc(C(=O)NCC3CCCN(Cc4cccc(C(F)(F)F)c4)C3)s2)c1 (stereo not drawn) | 18% | 10% | 0 | 85% (active) | inactive | inactive | inactive | inactive
31 | O=C(N[C@H]1CCN(Cc2ccc(OC3CCN(Cc4ccccc4)CC3)cc2)C1)c1ccc(Cl)c(Cl)c1 | 6% | 37% | 1 | 90% (active) | inactive | inactive | inactive | inactive
32 | c1ccc(C2CCN(Cc3ccc(-c4c[nH]c5nc(NC6CCCC6)ncc45)cc3)CC2)cc1 | 9% | 39% | -1 | 82% (active) | inactive | inactive | inactive | inactive
33 | Cc1cc(CNCCCCCCCNCc2ccc(Cl)cc2)ccc1O | 0% | 13% | -4 | 97% (active) | inactive | inactive | inactive | inactive
34 | CCOc1ccc(C=CC(=O)Nc2ccc3nc(N4CCN(C)CC4)cc(C)c3c2)cc1OC | 70% (active) | -2% | -10 | 102% (active) | inactive | inactive | inactive | inactive
35 | CS(=O)(=O)c1ccc(CNCc2ccc(-c3ccc(-c4nc5ccc(C(F)(F)F)cc5[nH]4)cc3)cc2)cc1 | 82% (active) | 26% | 3 | 101% (active) | inactive | inactive | inactive | inactive
36 | Oc1ccc(CCNc2nc(NCc3ccccc3Oc3ccc(C(F)(F)F)cc3)nc(N3CCNCC3)n2)cc1 | 2% | 26% | 0 | 86% (active) | inactive | inactive | inactive | inactive
